Assay outcomes as filed in PubChem BioAssay.
SARS PLpro yeast – blocks SARS-CoV papain-like protease in a yeast assay. hit rate 0.19% among 330,000. Potency, µM (top dose mostly 32.9 µM), for inactives: top-dose activity, positive = growth rescue, actives largely listed as activators. S. cerevisiae expressing SARS-CoV PLpro, growth rescue; calls by dose curve; also: potency is read from the fitted curve at half-maximal effect; 0% is about no effect; nearly all actives have a fitted effect of over 55% in size
FMDV inh – antivirals against foot and mouth disease virus. FMDV antiviral cell-based qHTS. Potency, µM (highest dose often 57.9 µM), for the others: at the top dose activity change, negative = inhibition, actives largely listed as inhibitors. hit rate 1.2% among 410,000; calls by dose curve; tested in HEK293T cells; also: read-out not given here; potency is read from the fitted curve at half-maximal effect; % is scaled to controls: 0 for no effect and ±100 for the full control effect; nearly all actives have a fitted effect of over 45% in size
HCMV inh – blocks human cytomegalovirus replication | HFF cells, HCMV-luciferase reporter, 72 h; hits give low values | activity change, negative = inhibition, % at 57.5 µM | hit rate 4.5% among 410,000; in the data active = activity change below about -60%; inconclusive = no clear call, values can overlap the other calls; inactive = above about -39%; also: % is scaled to controls: 0 for no effect and ±100 for the full control effect
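Cell-based, HFFs, 1000 cells/well, 16 h 37C; cpds in DMSO + HCMV-luc, MOI 1 PFU/cell; 72 h 37C; OneGlo luminescence after 5 min RT; norm. to buffer vs Salinomycin 10uM.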
HCV inh – HCV inhibition. AID 651820. Potency, µM (highest dose often 41.8 µM), for the others: top-dose activity change, negative = inhibition, hits mostly inhibitors. Huh7.5.1 HCVcc-Cre infection, luciferase reporter, 44 h. hit rate 3.4% among 340,000; active = well fitted inhibition curve with a large enough effect; inconclusive = small, poorly fitted or top-dose-only effect, or another doubt; inactive = no such curve, though single readings can be large or run the other way; also: potency is read from the fitted curve at half-maximal effect; % is scaled to controls: 0 for no effect and ±100 for the full control effect
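After 44 h co-culture of compound, cells and HCVcc-Cre (~0.5 moi), substrate is added for 15 min at room temperature and luciferase measured over 15 sec. Cells were seeded at 1,000/well and pre-cultured 4 h.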
MARV entry inh – Marburg virus entry inhibition | Marburg virus pseudotyped entry inhibition, cell reporter | Potency, µM (top dose mostly 37.8 µM), inactives show at the top dose activity change, negative = inhibition, usual class: inhibitors | hit rate 1.8% among 300,000 | AID 540276; calls by dose curve; tested in HEK293 cells; also: potency is read from the fitted curve at half-maximal effect; % is scaled to controls: 0 for no effect and ±100 for the full control effect
Lassa entry inh – Lassa virus entry inhibition | hit rate 1.2% among 300,000 | Potency, µM (series often up to 37.9 µM), for inactives: at the highest dose activity change, negative = inhibition, most hits filed as inhibitors | Lassa virus pseudotype entry inhibition, cell reporter; calls by dose curve; tested in HEK293 cells; also: potency is read from the fitted curve at half-maximal effect; % is scaled to controls: 0 for no effect and ±100 for the full control effect; nearly all actives have a fitted effect of over 50% in size
An asterisk follows results filed as active; ? = inconclusive; nt = not tested or not shown; [ ] = remark or other dose. An excerpt weighted towards active compounds, which were near 8% of everything screened.

SMILES | SARS PLpro yeast | FMDV inh | HCMV inh | HCV inh | MARV entry inh | Lassa entry inh
O=C(Nc1ccc(S(=O)(=O)NC2=NCCCCC2)cc1)c1cccs1 | -5% | 15% | -102* | ? | nt | nt
Cc1ccc(-n2nc3c(N4CCC(C(=O)NC5CCCCC5)CC4)nnc(C)c3c2C)cc1 | nt | -9% | -8 | nt | nt | 16%[46.1 µM]
Cc1nn(-c2nc3ccccc3[nH]2)c(N)c1-c1ccccc1 | -106% | -14% | 38 | 32µM* | ? | ?
CCN(CC(=O)Nc1c(F)cccc1F)C(=O)C1=COCCO1 | nt | -2% | 11 | 16% | -4% | 1%
O=c1oc2ccc(Br)cc2cc1-c1csc(-c2ccccc2)n1 | nt | -7% | 2 | nt | nt | ?
COCCN=c1scc(-c2ccc3c(c2)NC(=O)CO3)n1/N=C(\C)c1ccc(O)cc1 | 1% | 0% | ? | ? | ? | ?
N#CC1CC(c2ccccc2)=NN1c1ccccc1[N+](=O)[O-] (stereo unspecified) | -12% | 22% | -64* | ? | ? | ?
COc1cc(/C=N\Nc2nc3ccccc3[nH]2)cc(OC)c1OC | 5% | -18% | 50 | ? | 13µM* | -7%
CN(C)c1ccc(CNC(=O)c2cnc(N3CCN(Cc4cccc(C(F)(F)F)c4)C3=O)o2)cc1 | nt | nt | -14 | nt | nt | nt
C[C@@H]1CN([C@@H](C)CO)C(=O)CCCn2nncc2CO[C@H]1CN(C)C(=O)c1ccncc1 | nt | -13% | -7 | nt | nt | nt
Fc1ccc2cnc(-c3ccsc3)cc2c1 | nt | nt | 0 | nt | nt | nt
CCOC(=O)Cc1ccc(Nc2nc(NC)nc3ccsc23)cc1 | nt | ? | -16 | nt | nt | nt
Clc1ccc(C2=NNC(=NCc3ccc4c(c3)OCO4)SC2)cc1 | 20% | 8% | ? | -4% | 13µM* | ?
C=CCC(C)(NCc1ccccc1)C(=O)OCC (stereo unspecified) | nt | nt | nt | nt | 20%[14.2 µM] | nt
COc1cccc(/C=C2\SC(=O)N(CCC(=O)N3CCCCC3CCO)C2=O)c1 (stereo unspecified) | 11% | -24% | -35 | ? | nt | nt
O=C1NC(Cc2ccc(O)cc2)c2nc3cc(Cl)ccc3c(=O)n2-c2cc3ccccc3cc21 (stereo unspecified) | nt | ? | -100* | nt | nt | nt
O=C(NCCc1ccncc1)Nc1cccc(Cl)c1 | 0% | -1% | 19 | 2% | 3% | -1%
Cc1[nH]c2ccccc2c1C(=O)CSc1ccccc1 | -21% | 7% | -9 | -22% | ? | 7%
COc1ccc(N2C(=O)NC3CC2(C)Oc2ccc(Cl)cc23)cc1OC (stereo unspecified) | -1% | -19% | -31 | -22% | ? | ?
COc1ccc(NC(=O)c2ccc(=O)[nH]c2)cc1S(=O)(=O)N1CCOCC1 | 3% | -21% | 4 | 3% | -7% | 18%
CCn1cc(CNCc2ccc(OCC(O)CN(C)Cc3ccccc3)cc2)cn1 (stereo unspecified) | 1% | -14% | nt | 10µM* | ? | -30%
NS(=O)(=O)c1ccc(CCNC(=O)Cc2ccc(Cl)cc2)cc1 | 1% | -17% | 2 | 7% | -5% | 29%
CC(=O)CC(=O)O[C@@H]1C=C[C@H](NC(=O)OC(C)(C)C)C1 | nt | nt | 16 | nt | nt | nt
Cc1c(C(=O)NCc2ccc3c(c2)OCO3)oc2ccc(S(=O)(=O)N3CCCCCC3)cc12 | nt | ? | -32 | ? | 13µM* | -27%
CC(=O)Nc1ccccc1NC(=O)C/C(C)=N/NC(=O)c1ccncc1 | 1% | -17% | -89* | 24% | -3% | 11%
